# Structures can show the parent of a compound that is named as a salt.
# System: MDA-MB-231
# Assay: relative cell viability, compound + RSL3, vs DMSO (fraction of DMSO control); higher = less growth inhibition
# Details: 72 h
# 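Also: breast cancer cell viability read out with the CCK-8 kit after co-treatment of each compound with the ferroptosis inducer RSL3.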
row,Compound,relative cell viability
1,CSc1ccc(C(=O)/C=C/c2cc(C)c(OC(C)(C)C(=O)O)c(C)c2)cc1 [Elafibranor] + COC(=O)c1ccc([C@H]2c3[nH]c4ccccc4c3C[C@H](C(=O)OC)N2C(=O)CCl)cc1 [RSL3],0.685
2,CC(C)OC(=O)CCC/C=C\C[C@@H]1[C@@H](CC[C@@H](O)CCc2ccccc2)[C@H](O)C[C@@H]1O [Latanoprost] + COC(=O)c1ccc([C@H]2c3[nH]c4ccccc4c3C[C@H](C(=O)OC)N2C(=O)CCl)cc1 [RSL3],0.597
3,O=C(O)c1cc(F)c2nc(N3[C@@H]4CC[C@H]3C[C@@H](OCc3c(-c5ccccc5OC(F)(F)F)noc3C3CC3)C4)sc2c1 [Tropifexor] + COC(=O)c1ccc([C@H]2c3[nH]c4ccccc4c3C[C@H](C(=O)OC)N2C(=O)CCl)cc1 [RSL3],0.63
4,O=C(O)c1cc2c(Cl)c(N3CCN(S(=O)(=O)c4c(Cl)cccc4Cl)CC3)ccc2o1 [Vonafexor] + COC(=O)c1ccc([C@H]2c3[nH]c4ccccc4c3C[C@H](C(=O)OC)N2C(=O)CCl)cc1 [RSL3],0.745
5,Nc1ccc(C(=O)O)c(O)c1 [Aminopar] + COC(=O)c1ccc([C@H]2c3[nH]c4ccccc4c3C[C@H](C(=O)OC)N2C(=O)CCl)cc1 [RSL3],0.662
6,C=C[C@H]1CN2CC[C@H]1C[C@@H]2[C@@H](O)c1ccnc2ccc(OC)cc12 [Quinidine sulfate] + COC(=O)c1ccc([C@H]2c3[nH]c4ccccc4c3C[C@H](C(=O)OC)N2C(=O)CCl)cc1 [RSL3],0.673
7,CC(C)c1nc(N(C)S(C)(=O)=O)nc(-c2ccc(F)cc2)c1/C=C/[C@@H](O)C[C@@H](O)CC(=O)O [Rosuvastatin] + COC(=O)c1ccc([C@H]2c3[nH]c4ccccc4c3C[C@H](C(=O)OC)N2C(=O)CCl)cc1 [RSL3],0.527
8,O=c1c(O[C@@H]2O[C@H](CO)[C@@H](O)[C@H](O)[C@H]2O)c(-c2ccc(O)cc2)oc2cc(O)cc(O)c12 [Astragalin] + COC(=O)c1ccc([C@H]2c3[nH]c4ccccc4c3C[C@H](C(=O)OC)N2C(=O)CCl)cc1 [RSL3],0.645
9,CC(C)(Oc1ccc(C(=O)c2ccc(Cl)cc2)cc1)C(=O)O [Choline Fenofibrate] + COC(=O)c1ccc([C@H]2c3[nH]c4ccccc4c3C[C@H](C(=O)OC)N2C(=O)CCl)cc1 [RSL3],0.692
10,COC(=O)c1sccc1S(=O)(=O)Nc1ccc(Nc2ccccc2)cc1OC + COC(=O)c1ccc([C@H]2c3[nH]c4ccccc4c3C[C@H](C(=O)OC)N2C(=O)CCl)cc1 [RSL3],0.542
11,Nn1nnc2ccccc21 [1-Aminobenzotriazole] + COC(=O)c1ccc([C@H]2c3[nH]c4ccccc4c3C[C@H](C(=O)OC)N2C(=O)CCl)cc1 [RSL3],0.758
12,C[C@]12C=CC(=O)N[C@@H]1CC[C@@H]1[C@@H]2CC[C@]2(C)[C@@H](C(=O)Nc3cc(C(F)(F)F)ccc3C(F)(F)F)CC[C@@H]12 [Dutasteride] + COC(=O)c1ccc([C@H]2c3[nH]c4ccccc4c3C[C@H](C(=O)OC)N2C(=O)CCl)cc1 [RSL3],0.427
13,O=C(NNc1ccccc1)c1ccncc1 [PluriSln 1] + COC(=O)c1ccc([C@H]2c3[nH]c4ccccc4c3C[C@H](C(=O)OC)N2C(=O)CCl)cc1 [RSL3],0.656
14,CCc1ccc(N(CC(C)C)S(=O)(=O)c2ccc(OCC3CCOCC3)c(CO)c2)cc1 + COC(=O)c1ccc([C@H]2c3[nH]c4ccccc4c3C[C@H](C(=O)OC)N2C(=O)CCl)cc1 [RSL3],0.581
15,O=S(=O)(Nc1ccc(C(O)(C(F)(F)F)C(F)(F)F)cc1)c1cccs1 + COC(=O)c1ccc([C@H]2c3[nH]c4ccccc4c3C[C@H](C(=O)OC)N2C(=O)CCl)cc1 [RSL3],0.63
16,CC(=O)O[C@H](CC=C(C)C)C1=CC(=O)c2c(O)ccc(O)c2C1=O [Acetyl shikonin] + COC(=O)c1ccc([C@H]2c3[nH]c4ccccc4c3C[C@H](C(=O)OC)N2C(=O)CCl)cc1 [RSL3],0.681
17,CC[C@@H]1/C=C(\C)C[C@H](C)C[C@H](OC)[C@H]2O[C@@](O)(C(=O)C(=O)N3CCCC[C@H]3C(=O)O[C@H](/C(C)=C/[C@@H]3CC[C@@H](O)[C@H](OC)C3)[C@H](C)[C@@H](O)CC1=O)[C@H](C)C[C@@H]2OC [Ascomycin] + COC(=O)c1ccc([C@H]2c3[nH]c4ccccc4c3C[C@H](C(=O)OC)N2C(=O)CCl)cc1 [RSL3],0.236
